Compound activity (PubChem BioAssay)
In the library only some 4.7% were active in any assay of this set; here they are far more common.
FH mod: Identification of activators of human fumarate hydratase by quantitative high-throughput screening | 0.22% of 54,000 active | Fumarate hydratase, mitochondrial (Homo sapiens), P07954 | FH coupled MDH/diaphorase resazurin fluorescence, 15 min | AID 1347055, 2019 | Potency, µM (series often up to 79.9 µM), without a hit: at the top dose activity change, negative = inhibition, hits mostly inhibitors; further: potency means the concentration at half of the fitted maximal effect; on the % scale 0 is the no-effect control and ±100 the full control effect; the screen sought activators but most active calls are inhibition curves; nearly all actives have a fitted effect of over 45% in size
DRV1 agonist: agonists of human resolvin D1 receptor DRV1 (GPR32); activation, % at 76.9 µM; O75388; 2.5% of 48,000 active; CHO-K1 GPR32 beta-arrestin PathHunter luminescence, 90 min; zero percent set by DMSO-only wells;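 active means activation of at least 60% and not above a set upper limit, about 1 call in 100 departs from these limits; inconclusive means activation of 40% to 60%, or above that upper limit; inactive means activation under 40%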; further: 0% is about no effect
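Step 1: seed CHO-K1 GPR32 beta-arrestin cells, 2,500/well, overnight at 37 °C. Step 2: add compounds, 90 min at 37 °C. Step 3: detection reagent, 1 h ambient, then luminescence.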
HTT-AS act: HTT-AS promoter activation; AID 1508624; Potency, µM (highest dose often 57.5 µM), for the others: at the top dose activity change, positive = activation, most hits filed as activators; HEK293 HTT-AS promoter firefly luciferase reporter, 24 h; response scale: percent change from vehicle, -100% = no light; 0.24% of 48,000 active; further: potency means the concentration at half of the fitted maximal effect; nearly all actives have a fitted effect of over 55% in size
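HEK293 luciferase promoter-reporter cells (2,500/well) plated 24 h, then compounds added at up to 57.5 uM final for 24 h at 37 °C. Firefly luminescence by Dual-Glo, normalized to vehicle (0%) and zero RLU (-100%).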
GALC G270D up: enhancers of human galactocerebrosidase G270D mutant activity in cells | 145M-Twi-hGALC-G270D cells (Twitcher mouse brain line with human GALC G270D), HMU-beta-Gal fluorescence, 48 h | Potency, µM (doses to about 57.5 µM), most hits filed as activators | 0.1% of 45,000 active; further: potency means the concentration at half of the fitted maximal effect; 0% is about no effect; nearly all actives have a fitted effect of over 65% in size
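Brain-derived Twitcher mouse 145M-Twi cells stably expressing human GALC-G270D or wild-type GALC, treated live, then residual GALC activity read by fluorescence of HMU-b-Gal substrate (0.1 mM final) in citrate-phosphate buffer pH 5.2 with sodium taurocholate. Signal increase indicates enhancement.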
NTMT1 inh: blocks human N-terminal methyltransferase 1 activity. Potency, µM (highest dose often 114 µM), for the others: at the top dose activity change, negative = inhibition, actives largely listed as inhibitors. 2.5% of 59,000 active. AID 1645870. Q9BV86. NTMT1 MTase-Glo SAH luminescence, purified enzyme;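 further: potency means the concentration at half of the fitted maximal effect; plate controls were DMSO vehicle for no effect and no enzyme for full effect; nearly all actives have a fitted effect of over 65% in size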
Target sequence (Q9BV86 whole entry, looked up): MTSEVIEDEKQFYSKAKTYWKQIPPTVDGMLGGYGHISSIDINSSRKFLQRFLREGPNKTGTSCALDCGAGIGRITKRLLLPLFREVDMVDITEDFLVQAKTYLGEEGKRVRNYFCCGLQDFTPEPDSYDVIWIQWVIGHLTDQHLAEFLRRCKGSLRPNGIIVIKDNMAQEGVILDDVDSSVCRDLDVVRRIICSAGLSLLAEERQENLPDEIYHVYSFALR
HTT promoter inh: inhibitors of huntingtin promoter activity; AID 1508623; HEK293 HTT promoter firefly luciferase reporter, 24 h; Potency, µM (highest dose often 57.5 µM), inactives show top-dose activity change, negative = inhibition, actives largely listed as inhibitors; 0.93% of 48,000 active; further: potency means the concentration at half of the fitted maximal effect; nearly all actives have a fitted effect of over 50% in size
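HEK293 luciferase promoter-reporter cells (2,500/well) plated 24 h, then compounds added at up to 57.5 uM final for 24 h at 37 °C. Firefly luminescence by Dual-Glo, normalized to vehicle (0%) and zero RLU (-100%).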
Sfp qHTS opt: Sfp PPTase inhibition, chemistry optimization; shares compounds with NTMT1 inh; 78% of 230 active; Potency, µM (doses to about 114 µM), without a hit: at the highest dose activity change, negative = inhibition, most hits filed as inhibitors; purified Sfp PPTase enzyme activity, qHTS
Bsub HM489 growth: reduces growth of B. subtilis HM489 strain | shares compounds with NTMT1 inh | B. subtilis HM489 (acpS-) growth, BacTiter-Glo, 5 h | Potency, µM (highest dose often 114 µM), without a hit: top-dose activity change, negative = inhibition, hits mostly inhibitors | 50% of 220 active | AID 540353
Sfp gel opt: Sfp PPTase inhibition, gel-based detection. shares compounds with NTMT1 inh. purified Sfp PPTase, gel-based product detection. Potency, µM (doses to about 250 µM), inactives show at the highest dose activity change, negative = inhibition, most hits filed as inhibitors. 54% of 220 active
Sfp SAR2: Sfp phosphopantetheinyl transferase inhibition, SAR round 2; Potency, µM (titrated, usually from 57.1 µM), for inactives: at the top dose activity change, negative = inhibition, most hits filed as inhibitors; purified Sfp enzyme, PPTase activity, qHTS; 87% of 230 active; shares compounds with NTMT1 inh
HSD17B4 counter: HSD17B4 (human) inhibition, HPGD counter-screen. 10% of 230 active. Potency, µM (top dose mostly 57.1 µM), inactives show top-dose activity change, negative = inhibition, actives largely listed as inhibitors. shares compounds with NTMT1 inh. AID 743187. purified HSD17B4, estradiol/NAD+, NADH fluorescence
ALDH1A1 inh: ALDH1A1 (human) inhibition, HPGD counter-screen; shares compounds with NTMT1 inh; recombinant ALDH1A1, NADH fluorescence, propionaldehyde/NAD+; Potency, µM (highest dose often 57.1 µM), for the others: top-dose activity change, negative = inhibition, hits mostly inhibitors; 93% of 230 active
NNMT inh: human NNMT inhibition, NTMT1 counter-screen; shares compounds with NTMT1 inh; NNMT MTase-Glo luminescence, SAH detection; Potency, µM (titrated, usually from 57.1 µM), for inactives: top-dose activity, negative = inhibition, hits mostly inhibitors; 10% of 120 active; AID 1645878
Target sequence (P40261 whole entry, looked up): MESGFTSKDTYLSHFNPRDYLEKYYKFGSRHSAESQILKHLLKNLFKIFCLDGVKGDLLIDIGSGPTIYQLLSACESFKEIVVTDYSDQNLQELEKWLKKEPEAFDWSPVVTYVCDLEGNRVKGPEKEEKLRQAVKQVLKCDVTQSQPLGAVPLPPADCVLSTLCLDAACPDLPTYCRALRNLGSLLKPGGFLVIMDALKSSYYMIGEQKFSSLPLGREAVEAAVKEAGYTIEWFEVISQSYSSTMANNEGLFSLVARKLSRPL
* marks the source's active call; other numbers are inactive results; i = inactive; ? = inconclusive; / = no result given; ! = repeats disagree; [ ] = dose if it differs, or a comment. Unless noted, the call rests on the fitted dose curve; in most records, active means well fitted curve in the direction sought with a large enough effect; inconclusive means small, poorly fitted or top-dose-only effect, or another doubt; inactive means no such curve, though single readings can be large; an effect the other way counts as inactive or inconclusive.

SMILES	FH mod	DRV1 agonist	HTT-AS act	GALC G270D up	NTMT1 inh	HTT promoter inh	NNMT inh	others
Cc1ccc(CN2CCc3nc(Nc4ccc5c(c4)OCCO5)ncc3C2)cc1	-18%	29	-2%	i	3%	-12%	/
Cc1cc2ccccc2n1CCNC(=O)c1cccc(Br)c1	-16%	25	-16%	i	-5%	-20%	/
CN(C)c1nc(NC2CCC(NCCc3ccc(Br)cc3OC(F)(F)F)CC2)nc2ccccc12 (stereo not given)	-9%	/	/	/	35µM*	/	22µM*
COc1ccc(-c2ccc3ncc4c(c3c2)n(-c2ccc(N3CCNCC3)c(C(F)(F)F)c2)c(=O)n4C)cn1	?	/	-93%	/	16µM*!	?	-18%
COc1cccc(-c2cn(-c3ccc(CCN4CCC(O)CC4)cc3)c3ncnc(N)c23)c1	-2%	/	/	/	13µM*	/	?
Cc1cc(C)nc(NC(=S)N2CCN(c3nccs3)CC2)c1	/	/	/	/	?	/	/	Sfp qHTS opt=?;Bsub HM489 growth=-27%;Sfp gel opt=20µM*!;Sfp SAR2=4.1µM*!;HSD17B4 counter=-15%;ALDH1A1 inh=11µM*
O=C(O)CSc1cc(NS(=O)(=O)c2ccc(Br)cc2)c2ccccc2c1O	16µM*	/	/	/	28µM*	/	?
C=Cc1cc(O)cc2nc(-c3ccc(O)c(F)c3)oc12	-18%	/	/	/	13µM*	/	?
CC1CCC/C=C/C(=O)c2c(O)cc(O)cc2CC(=O)O1 (stereo not given)	-3%	/	/	/	-8%[57.5 µM]	/	/
COc1cccc(Cn2nc(SC)c(S(=O)(=O)c3ccccc3)c2N(C(C)=O)C(C)=O)c1	?	?	-29%	i	2%	-28%	/
O=C(NCCc1csc(-c2ccc(F)cc2)n1)c1c(F)cccc1Cl	-21%	45	-22%	i	1%	?	/
